Source: PubChem BioAssay AID2314 (National Center for Advancing Translational Sciences (NCATS), 2010)
Out of some 300,000 compounds screened, about 37,000 (12%) were called active. The full list was thinned out, with actives kept by preference. A number with no mark means an inactive call. No stated cut-off is given here; in the data, active means max response mostly above about 13% (no sharp cut-off); inactive means mostly below about 14%.

Test: Cycloheximide Counterscreen for Small Molecule Inhibitors of Shiga Toxin; further: read at 38.3 µM for the half of the compounds with a filed dose; 0% is about no effect
Conditions: cell reporter, cycloheximide protein synthesis inhibition counterscreen; hits give high values

SMILES	max response
O=C(NC1CCCCC1)C1c2ccccc2C(=O)N1Cc1ccco1 (stereo unspecified)	0.684%
COc1cc(C)cc(CN2CCC(Cc3ccccc3)CC2)c1O	-8.91%
C/C(=N\Nc1cccc(C(=O)O)c1)c1ccc2c(c1)Nc1ccccc1S2	31.5% (active)
Cc1cc2c(cc1C)NC(c1ccccn1)C1=C(CC(C)(C)CC1=O)N2 (stereo unspecified)	28% (active)
CC(Oc1ccc(-c2ccccc2)c(F)c1)c1ccn(S(=O)(=O)c2cccc3ccccc23)n1 (stereo unspecified)	-1.64%
Cc1cc2c(cc1S(=O)(=O)NCc1ccc(Cl)cc1)OCC(=O)N2	1.87%
O=C(Nc1nsc(-c2ccccc2)n1)c1ccncc1	15.5% (active)
CCOc1ccc(NC(=O)[C@H](C)NC(=O)C2CC(=O)N(c3ccc(OC)cc3)C2)cc1 (stereo partly specified)	4.95%
COC(=O)N/N=C/c1ccc(-c2ccc(Cl)c(Cl)c2)o1	51.5% (active)
Cc1nn(-c2ncc(C(F)(F)F)cc2Cl)c(=O)n1-c1ccccc1	0.461%
O=C(Nc1ccc(S(=O)(=O)Nc2ccccn2)cc1)c1ccccc1	-3.7%
CCOC(=O)c1ccc(NC(=O)Cn2nnc(-c3ccc(C)cc3)n2)cc1	-3.53%
COc1cccc(-c2cc(=O)c3cc(NC(=O)c4ccc(C)cc4)ccc3[nH]2)c1	-0.33%
COCCCN1C(=O)c2ccc(C(=O)Nc3ccc(OC)cc3OC)cc2C1=O	0.803%
COc1cccc(OCc2cc(C(=O)N3CCN(C(=O)c4ccco4)CC3)no2)c1	44.9% (active)
O=C(Nc1cccnc1)c1ccc(Cl)c([N+](=O)[O-])c1	11.1%
c1ccc2cc3c(NCCN4CCOCC4)ccnc3cc2c1	-2.42%
CC(C)c1nnc(NC(=O)COC(=O)/C=C/c2ccc([N+](=O)[O-])cc2)s1	-2.23%
O=C(Nc1ccc(-c2nnc(-c3ccccc3)o2)cc1)C1CCCO1 (stereo unspecified)	39.1% (active)
CCOc1ccc(NC(=O)CCNC(=O)c2ccc(Br)cc2)cc1	17.2%
CC(C)c1ccc(-c2nn[nH]n2)cc1	23% (active)

SMILES	max response
CC(C)CNC(=O)C(=O)NCC(c1ccc2c(c1)OCO2)N1CCOCC1 (stereo unspecified)	-4.38%
O=c1c2c3c(sc2n(CCN2CCCC2)c(=O)n1Cc1ccccc1)CCCCC3	-3.62%
OC(COCC1COc2ccccc2O1)CN1CCN(c2ccc(F)cc2)CC1 (stereo unspecified)	-1.11%
C=CCSc1nnc(N2C(=O)C(O)=C(C(=O)c3ccco3)C2c2ccc(F)cc2)s1 (stereo unspecified)	1.8%
COc1ccc(NC(=O)c2c(SC)nsc2SC)cc1	-1.45%
O=C(NCc1ccccc1Cl)C1CCCN1S(=O)(=O)c1ccc(F)cc1 (stereo unspecified)	-3.67%
O=C(Nc1ccccc1-c1ccccc1)c1cccs1	5.16%
CCOC(=O)c1cccc(NC(=O)CCc2nnc3ccc(N4CCOCC4)nn23)c1	0.592%
N#Cc1c(NC(=O)CCCl)sc2c1CCCCC2	21.9% (active)
CC(CCc1ccc(O)cc1)NCc1ccc(Cl)cc1Cl (stereo unspecified)	0.267%
O=C(Nc1cccc(Cl)c1N1CCOCC1)c1ccc2c(c1)OCCO2	19.9%
CC(C)C[C@@H](N)c1nnc(SCC(=O)c2ccc(Cl)cc2)o1	-2.64%
O=C(NC(=S)N1CCCCC1c1cccnc1)c1ccccc1 (stereo unspecified)	11.6%
CCc1ccc(Nc2ncc3c(n2)CC(c2ccco2)CC3=O)cc1 (stereo unspecified)	26.7% (active)
CN(C)CCCNC(=O)/C=C/c1ccc(OCc2c(F)cccc2Cl)cc1	-2.24%
Cc1ccc2nc(N(CCN(C)C)C(=O)C3=COCCO3)sc2c1	30.5% (active)
NS(=O)(=O)c1ccc(CNC(=O)c2ccc(Cl)cc2[N+](=O)[O-])cc1	-0.486%
CC(=O)Cc1nsc(NC(=O)c2ccc(Cl)cc2Cl)n1	27.8%
CCc1ccc2oc(-c3ccc(N)cc3)nc2c1	38.2% (active)
COc1ccc(-c2cc3nc(C)c(CCC(=O)NC(C)CCc4ccco4)c(C)n3n2)c(OC)c1 (stereo unspecified)	8.95%
O=C(Nc1ccc(-n2ccnc2P(=O)(O)c2ccccc2)cc1)c1ccccc1Br	2.05%

SMILES	max response
CC(C)(C)c1cc(P(=O)(c2ccccc2)c2ccccc2)ccc1O	0.647%
Cc1cc(N2CCCC2)n2nc(C)c(-c3ccccc3)c2n1	6.19%
O=C(NCCCn1ccnc1)c1cc(Br)c(Br)s1	-0.73%
Cc1cccc(N2C(=O)SC(SC(=Nc3ccccc3)Nc3ccccc3)C2=O)c1 (stereo unspecified)	50% (active)
O=C(CC(NC(=O)c1ccccc1)c1ccccc1)Nc1ccc(F)c(F)c1 (stereo unspecified)	1.73%
O=C(Nc1cccc2cccnc12)c1cccc(Cl)c1	49.1% (active)
CN1CCN(C(=O)COc2ccc(C(C)(C)C)cc2Br)CC1	-0.455%
Cc1ccc(-n2c(SCC(=O)Nc3ccc4c(c3)OCO4)nnc2-c2ccccn2)cc1	-4.03%
CCN(CC(=O)NCc1cccs1)C(=O)c1ccccc1F	-0.418%
N/C(=N\OC(=O)Cc1ccccc1[N+](=O)[O-])c1ccc(Br)cc1	11.4%
CCOC(CNC(=O)C(=O)NCC(c1ccco1)N1CCN(c2ccc(OC)cc2)CC1)OCC (stereo unspecified)	-5.43%
CCN1CCN(c2nc(Nc3cc(OC)ccc3OC)nc(Nc3cc(OC)ccc3OC)n2)CC1	-2.31%
Cc1occc1C(=O)Nc1nnc(C2CCCCC2)s1	17.4% (active)
Cc1ccnc(NC(=O)CCC(=O)N(CC(=O)NCc2ccccc2)Cc2ccco2)c1	-2.62%
CCc1ccnc(NC(=O)Nc2ccc(OCc3ccccc3)cc2)c1	4.28%
COc1ccc(N2C(=O)CN=C2Nc2cccc(C)c2C)cc1OC	1.91%
CC(C)CNC(=O)C(=O)NCc1ccccc1	-1.62%
Cn1c(=O)c2ccccc2n(CC(=O)Nc2ccc3c(c2)OCCO3)c1=O	-8.73%
Cc1cccn2c(=O)c3cc(C(=O)NCCN4CCOCC4)c(=N)n(Cc4cccnc4)c3nc12	-3.88%
